# Screening results (PubChem)
# HSP90 refold inh = inhibitors of HSP90 luciferase refolding in rabbit reticulocyte lysate | inhibition, % at 5.6 µM | luciferase refolding luminescence, 3 h | AID 1789 | hit rate 0.91% among 290,000;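 active = inhibition above the screen-wide mean plus 3 SD, computed separately per campaign, cut at about 16% in these data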;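 also: 0% = DMSO wells and 100% = 60 µM geldanamycin wells; inhibitors lower the luminescence because luciferase stays unfolded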
# SENP7 block = SENP7 protease inhibition | Q9BQF6 | inhibition, % at 5 µM | hit rate 1.5% among 330,000 | recombinant SENP7, Z-RLRGG-aminoluciferin luminescence, 40 min;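 active = inhibition above about 50% at the single test dose, limit read from the data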;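 also: plate controls were DMSO with enzyme for no effect and no enzyme buffer wells for full effect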
# Target sequence (Q9BQF6 706-1050 limits assumed): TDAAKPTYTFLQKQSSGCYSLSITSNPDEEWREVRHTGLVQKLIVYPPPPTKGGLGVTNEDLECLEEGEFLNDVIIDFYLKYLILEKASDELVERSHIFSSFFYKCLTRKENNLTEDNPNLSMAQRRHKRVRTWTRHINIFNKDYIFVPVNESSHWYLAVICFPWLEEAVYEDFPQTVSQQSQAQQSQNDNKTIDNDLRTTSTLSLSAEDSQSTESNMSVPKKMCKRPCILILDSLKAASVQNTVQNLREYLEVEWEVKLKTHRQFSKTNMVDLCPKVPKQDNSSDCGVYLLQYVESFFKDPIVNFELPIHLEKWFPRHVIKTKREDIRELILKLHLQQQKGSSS
# SENP8 block-1 = blocks human SENP8 cleavage of Nedd8 substrate; recombinant SENP8, Nedd8 substrate fluorescence; inhibition, % at 20 µM; hit rate 0.64% among 360,000; AID 602440; in the data active = inhibition mostly above about 40%, no sharp cut-off; inactive = mostly below about 27%
# SENP8 block-2 = inhibitors of human SENP8 protease. Q96LD8. purified SENP8, Z-RLRGG-aminoluciferin cleavage, luminescence. inhibition, % at 10 µM. hit rate 1.2% among 330,000. AID 2540; in the data active = inhibition above about 50%
# SENP6 inh = SENP6 protease inhibition | Recombinant SENP6 catalytic domain, aminoluciferin luminescence | inhibition, % at 10 µM | hit rate 1.8% among 330,000;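 active = inhibition above about 50% at the single tested dose, limit read from the data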;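 also: plate controls were DMSO wells with enzyme for no effect and DMSO wells lacking enzyme for full effect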
# HSP90 inh confirm = HSP90 inhibition, confirmation assay; rabbit reticulocyte lysate, luciferase refolding luminescence, 3 h; hit rate 64% among 2,300; shares compounds with HSP90 refold inh; inhibition, % at 5.9 µM; AID 1846; in the data active = inhibition above about 18%;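 also: 0% = vehicle wells and 100% = reference inhibitor wells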
# luciferase ctr = firefly luciferase inhibition, HSP90 counter-screen. shares compounds with HSP90 refold inh. purified native firefly luciferase, luminescence. inhibition, % at 5.9 µM. hit rate 48% among 2,300. AID 1847;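 active = inhibition above the mean inhibition of all tested sample wells plus 3 SD, cut at about 10% in these data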;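 also: 0% = DMSO with luciferase and 100% = wells lacking luciferase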
# * = called active by the depositor; . = not tested or not shown. In the library only some 2.7% were active in any assay of this set; here they are far more common.
SMILES,HSP90 refold inh,SENP7 block,SENP8 block-1,SENP8 block-2,SENP6 inh,HSP90 inh confirm,luciferase ctr
C#CCOCCOCCOCCNc1nc(N2CCN(C(=O)[C@H](Cc3cc4ccccc4[nH]3)n3cc([C@@H](N)C(C)CC)nn3)CC2)nc(N2CCN(C(=O)[C@H](CCCCN)n3cc([C@@H](N)CO)nn3)CC2)n1 (stereo partly drawn),12,11,.,-10,-23,.,.
CCN(CC)CCOC(=O)c1ccc(NC(=O)/C=C/c2cccs2)cc1,27*,0,-65,-3,0,6,-7
Nc1cc2nsnc2cc1Br,25*,95*,93*,97*,96*,14,-5
COC(=O)c1ccc2nc(NC(=O)C3CCCCC3)sc2c1,18*,5,13,-1,-16,35*,-17
Cc1cccc(C)c1NC(=O)CN(C)C(=O)c1ccccc1C(=O)N(C)Cc1ccccc1,4,-12,16,-6,-15,.,.
COc1ccc(OCc2nnc(NC(=O)Nc3ccc(F)cc3)s2)cc1,-1,6,8,-5,-11,.,.
C=CCOc1c(CNc2cccc(C(=O)O)c2)cccc1OCC,-4,1,-266,-3,-1,.,.
Cc1[nH]c(-c2ccco2)nc1C(=O)O,18*,-3,17,4,-18,0,-3
Cc1cccc(-c2n[nH]c(S(C)(=O)=O)c2C#N)c1,1,2,0,-4,-14,.,.
Nc1nccc(/C=C/c2c(Cl)cccc2Cl)n1,7,-6,-355,-2,-2,.,.
Cn1c(=O)c2ncn(CC(=O)Nc3nc(-c4ccc(Cl)cc4)cs3)c2n(C)c1=O,0,-9,2,-15,-12,.,.
CC(=O)c1cccc(NS(=O)(=O)c2ccc(N/C=C\C(=O)c3ccc(F)cc3)cc2)c1,5,-2,-157,0,-32,.,.
Cc1ccccc1C(=O)Nc1ccc(O)cc1C(=O)O,0,1,8,2,-14,.,.
CN(C)c1ccc(Nc2nc(N)c3ccccc3n2)cc1,71*,99*,13,95*,96*,92*,78*
COC(=O)c1ccc2nc(NC(=O)C(C)(C)C)sc2c1,67*,23,1,3,23,78*,73*
CC1CN/C(=C\C(=O)c2ccccc2)C(=O)N1 (stereo not drawn),2,-11,9,-17,-22,.,.
O=C1C(C=NCc2ccco2)=C(O)c2ccccc21,-1,7,17,-4,-54,.,.
Cn1c(=N)n(CC(=O)c2ccccc2)c2ccccc21,29*,8,6,26,32,6,0
CC(=O)NC1C(=O)N=C(SCC(=O)NC(C)c2ccccc2)NC1=O (stereo not drawn),1,8,2,6,-21,.,.
COc1ccc(-c2cn3c(C)c(C(=O)NCCN4CCOCC4)sc3n2)cc1,73*,6,-8,0,1,69*,-2
Cc1cc(C)n(C(=O)c2ccc(C)c(S(=O)(=O)N3CCCCC3)c2)n1,-1,1,0,5,14,.,.
Cc1cccnc1NC(=O)CN1C(=O)COc2ccc(Cl)cc21,18*,6,-4,5,2,3,-3
Cc1cc(-c2nnc(SCc3cccnc3)o2)no1,1,-4,7,10,-35,.,.
O=S(=O)(Nc1ccc2c(c1)OCCO2)c1cccc2nsnc12,20*,7,38,-9,-17,31*,50*
Cc1ccc(-c2noc(COc3ccccc3C)n2)cc1,5,28,3,0,-32,.,.
O=C(Nc1ccccc1F)Nc1ccccc1OC(F)F,-3,0,-2,-9,-12,.,.
COc1nc(C)cc(C)c1S(=O)(=O)c1ccccc1,18*,-6,22,-11,-26,-6,-8
COC(=O)c1cn[nH]c1NC(=S)Nc1ccc(C)cc1Cl,36*,44,18,-16,-7,41*,41*
CCN1C(=O)[C@H]2[C@@H](c3ccc(-c4ccc(OC)cc4)c(OC)c3)N[C@@](Cc3ccccc3)(C(=O)OC)[C@H]2C1=O,.,-6,-330,-2,-14,.,.
